BJeLR viab HTS – compounds reducing viability of BJeLR cells. 30,000 tested, 0.64% active. viability loss activity score, % (test concentration not listed). AID 2275. BJeLR fibroblasts viability, CellTiterGlo ATP luminescence, 48 h; HRASV12, hTERT and SV40 LT/ST transformed; in the data active = viability loss activity score above about 50%;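 note: higher score means fewer live cells and less ATP luminescence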
A1 inhib – inhibitors of A1 | MEF A1-2A-BIM cells, caspase-Glo luminescence, 3 h; percent of clofoctol signal, DMSO as zero | caspase activation, % (no concentration beside the values) | 21,000 tested, 0.51% active | AID 2241;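 active = most replicate scores above 10, or exactly half above 10 with mean activity above 10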;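 note: effector caspase 3 and 7 activity cleaving a DEVD luciferin substrate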
The depositor's hits bear a star; . = no result given. Rows were chosen to be rich in hits. Some 0.89% of all compounds tested hit in one or more screens of this group.

SMILES	BJeLR viab HTS	A1 inhib
O=C(O)c1[nH]c2ccc(Cl)cc2c1CC(=O)N1CCC2(CC1)OCCO2	2	.
COc1cccc(N2CCNCC2)c1	3	.
CCC1(CC)OC(c2cccnc2)Nc2ccccc21 (stereo not drawn)	0	1
CC(=O)OC1CCC2(C)C(=CCC3C4CCC(=O)C4(C)CCC32)C1 (stereo not drawn)	-1	-1
C[C@@H]1O[C@@H](O[C@@H]2C=C3CCC4C(CC[C@]5(C)[C@@H](c6ccc(=O)oc6)CC[C@]45O)[C@@]3(C)CC2)[C@H](O)[C@H](O)[C@H]1O (stereo partly drawn)	121*	1
C/C=C\C(=O)O[C@@H]1C[C@H]2O[C@@H]3C=C(C)C(=O)C[C@]3(C)[C@]1(C)[C@]21CO1	101*	11*
C[C@@H]1O[C@@H](O[C@@H]2C=C3CC[C@@H]4C(CC[C@]5(C)[C@@H](c6ccc(=O)oc6)CC[C@]45O)[C@@]3(C)CC2)[C@H](O)[C@H](O)[C@H]1O (stereo partly drawn)	99*	0
O=[P+](c1ccccc1)c1ccccc1	-9	0
CNc1ccc2oc(C[C@@H]3OC4(CC[C@@H]3C)O[C@H](C(C)C(=O)c3ccc[nH]3)[C@H](C)C[C@H]4C)nc2c1C(=O)O (stereo partly drawn)	72*	-1
CCn1cnc2c(Nc3cccc(Cl)c3)nc(N[C@@H]3CCCC[C@@H]3N)nc21	57*	26*
